Laboratory results from PubChem BioAssay AID2058 (Sanford-Burnham Center for Chemical Genomics, 2009).
In all, about 290,000 compounds went through this assay and about 150 (0.052%) were called active.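 The calls were made as follows: active = inhibition of at least 50% with at least 30 cells and total cytoplasm GFP at most 10,000,000; inconclusive = under 30 cells or total GFP of 10,000,000 plus; inactive = the rest.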 For the sample, actives were picked, then their nearest neighbours and some compounds at random. Measured potencies and affinities stand elsewhere.

These compounds were tested against G-protein coupled receptor 35 (Homo sapiens) (UniProt Q9HC97) (assay: GPR35 antagonists blocking zaprinast-driven arrestin recruitment, primary screen, imaging, U2OS, beta-arrestin-GFP, zaprinast agonist (AID 2058)). Conditions: U2OS GPR35 beta-arrestin-GFP translocation imaging, zaprinast antagonism; at 10 µM; active compounds read high.
Chain of G-protein coupled receptor 35 (Homo sapiens) (Q9HC97 whole entry, looked up): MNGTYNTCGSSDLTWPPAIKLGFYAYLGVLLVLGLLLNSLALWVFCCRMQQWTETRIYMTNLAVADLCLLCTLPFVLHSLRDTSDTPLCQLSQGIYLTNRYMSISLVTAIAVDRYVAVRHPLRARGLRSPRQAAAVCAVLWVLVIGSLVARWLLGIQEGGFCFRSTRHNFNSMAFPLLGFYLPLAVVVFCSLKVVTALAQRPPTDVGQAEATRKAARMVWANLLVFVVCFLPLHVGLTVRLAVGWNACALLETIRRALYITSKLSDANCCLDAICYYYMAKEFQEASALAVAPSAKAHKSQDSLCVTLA

inhibition, active:
NNC(=O)c1oc2nc(-c3ccco3)cc(-c3ccco3)c2c1N 92.5%
Cc1ccc(C2C3CN(C(C)C)CC=C3C(C#N)=C(N)C2(C#N)C#N)cc1 (stereo not drawn) 100%
CCOc1cc(N(CC)CC)ccc1/C=C(/C#N)c1nc2ccccc2[nH]1 99.9%
COC(=O)c1sc(N2C(=O)C(O)=C(C(=O)c3ccc(C)o3)C2c2ccc(F)cc2)nc1C (stereo not drawn) 100%
CSc1nc2ccccc2cc1/C=C(\C#N)c1cccc(C)c1 55.3%
O=S(=O)(Nc1ccc(N=Nc2ccc(O)c3ccccc23)cc1)c1ccccc1 70.3%
COc1ccc(NC(=S)N(CCN2CCOCC2)Cc2cc3cc4c(cc3[nH]c2=O)OCCO4)cc1 98.1%
COC(=O)c1cc(NC(=O)c2cccc(Cl)c2)c(=O)oc1/C=C/Nc1cc(C)cc(C)c1 93.3%
CCN(CC)c1ccc(/C=C2\SC(=O)N(C(C)C)C2=O)o1 102%

inhibition, inactive:
CN(C)c1ccc(/C=C/C(=O)c2ccccc2O)cc1 21.4%
COc1ccc(OC)c(N(CC(=O)Nc2ccc3c(c2)OCCO3)S(C)(=O)=O)c1 -8.2%
COC(=O)c1cnn(-c2ccc(Cl)cc2)c1/C=N/NC(N)=S 7%
O=C1C=CC(=O)N1Cc1ccccc1 4.8%
CCCC1C2CN(C(C)=O)CC=C2C(C#N)=C(N)C1(C#N)C#N (stereo not drawn) 8.7%
CCCOc1ccc([C@@H]2C3CN(C(=O)OCC)CC=C3C(C#N)=C(N)C2(C#N)C#N)cc1OC (stereo partly drawn) 16.5%
C=CCSc1n[nH]c(-c2cccs2)n1 13.6%
CCCCc1nc(SCC(=O)Nc2nnc(CCCC)s2)n[nH]1 -13.1%
CCCN1C=CC(=C/C=C(\C#N)C(=O)OCC)C=C1 7.2%
C/C(=N\NC(=O)c1cc(-c2ccc(C)s2)[nH]n1)c1ccncc1 -6.8%
O=C1/C(=C/c2ccc(Cl)cc2)NC(=S)N1Cc1cccnc1 -2.2%
N#CC(C#N)=C1C=C2C=C(N3CCCCC3)CCC2CC1 (stereo not drawn) 11.2%
COc1ccc(/C=C2\OC(=S)N(C)C2=O)cc1 22.6%
CCCC(=O)N1CCN(c2nc3c(OC)ccc(Cl)c3s2)CC1 12.2%
CN1CCc2c(sc3nc(NN)n(Cc4ccccc4)c(=O)c23)C1 12.8%
Fc1cccc(Cl)c1CSc1ccc(-c2cccnc2)nn1 5.4%
CC(O)CSc1nc2c(c(=O)n(C)c(=O)n2C)n1CCCc1ccccc1 (stereo not drawn) 18.8%
COc1ccc(N=C2S/C(=C\c3ccc(OC(C)C(=O)O)c(OC)c3)C(=O)N2CCc2c[nH]c3ccccc23)cc1 (stereo not drawn) -11.1%
CC(C)CC(NS(=O)(=O)OCC(Cl)(Cl)Cl)c1ccccc1 (stereo not drawn) 6.5%
CCOC(=O)C1=C(O)c2ccccc2C(=O)/C1=C\c1ccc(CC)cc1 31.1%
CC1Cc2ccccc2N1C(=O)c1cccnc1 (stereo not drawn) 20.2%
CCOC(=O)N1CC=C2C(C#N)=C(N)C(C#N)(C#N)[C@H](c3ccccc3OCC)[C@H]2C1 2.1%
Cn1cc(/C=C/C(=O)N2CCCC(C(=O)c3ccc(C(C)(C)C)cc3)C2)cn1 (stereo not drawn) -6.4%
Oc1ccc(Nc2nc(-c3ccccc3F)nc3ccccc23)cc1 -5.3%
Cc1ccc(Cn2ncc(Cl)c(Cl)c2=O)cc1 33.1%
Cc1cc(=O)cc(C)n1-c1ccc(Cl)cc1 -8.7%
O=C(CCCN1C(=O)/C(=C\c2cccs2)SC1=S)Nc1ccc(C(=O)O)cc1 13.3%
O=Cc1[nH]c2ccccc2c1N(C(=O)CCl)c1ccccc1 -1.1%
CC(C)(C)c1ccc2c(c1)C(=O)c1ccccc1C2=O -1.9%
CCC(=O)Nc1nnc(SCC(=O)NCCc2ccc(OC)c(OC)c2)s1 -2.7%
CS(=O)(=O)c1ccc(NCCc2ccc(S(N)(=O)=O)cc2)c([N+](=O)[O-])c1 -3.1%
CC(C)CCn1c(CN2CCOCC2)nc2c1c(=O)n(C)c(=O)n2C -9.6%
CCOC(=O)N1CC=C2C(C#N)=C(N)C(C#N)(C#N)[C@H](c3cccs3)C2C1 (stereo partly drawn) 12.4%
CN1C=CC2=C(C#N)C(N)C(C#N)(C#N)[C@H](c3ccccc3)[C@H]2C1 (stereo partly drawn) 38.1%
O=C(Cc1cccc2ccccc12)Nc1cc(Cl)ccc1C(=O)O -3.5%
O=C(COc1ccc(Cl)cc1Cl)NCCSc1ccc(Cl)cc1 -14.2%
O=C(Nc1ccccn1)C1(c2ccccc2)CCCC1 3%
N#CC1=C(N)C(C#N)(C#N)[C@H](c2ccncc2)[C@H]2CN(C(=O)OCc3ccccc3)CC=C12 1%
CC(=O)N(C1=C(O)c2ccccc2C(=O)C1=O)C1CCCCC1 -5.2%
O=C(NCC1CCCO1)c1cc2cc(Cl)ccc2[nH]1 (stereo not drawn) 2.4%
Cc1ccc2nc(/C(C#N)=C/c3ccc(O)c(O)c3)[nH]c2c1 -1.2%
Cc1ccc(C(=O)O)cc1NC(=O)C1=CSCCO1 -0.5%
COc1ccc(C(=O)/C=C/c2ccc(N3CCCCC3)c([N+](=O)[O-])c2)cc1 2.4%
COc1ccc(C2=NOC(C(=O)Nc3cccc(O)c3)C2)cc1 (stereo not drawn) -13.8%
COc1ccc(NC(=S)N(CCN2CCOCC2)Cc2cc3cc4c(cc3[nH]c2=O)OCO4)cc1 -1.5%
COc1cc(N2CCCC2)c(OC)cc1/C=C(/C#N)c1cccc(F)c1 30.4%
COc1ccc2nc(C)cc(NCc3cccc(C(F)(F)F)c3)c2c1 -5.8%
N=C1/C(=C\c2ccc(-c3cccc(Cl)c3)o2)C(=O)N=C2SC=C(c3ccccc3)N12 -1.6%
Cn1cc(/C=C/c2cc[n+](C)cc2)c2cc(F)ccc21 29.2%
N#C/C(=C/c1ccc(N2CCCCC2)cc1)c1cccc(F)c1 11.7%
COc1cc([N+](=O)[O-])cc(/C=C2/SC(=S)N(Cc3ccccc3)C2=O)c1O 2.7%
C[n+]1ccc(/C=C/c2c[nH]c3ccc(F)cc23)cc1 -4.5%
C[C@@H]1CC=C[C@H]2[C@H]1C(=O)N(Cc1ccccc1)[C@H]2c1ccc(F)c(-c2ccc(N(C)C)cc2)c1 17.6%
O=C(NCCN1CCOCC1)c1c[nH]c2ccc(S(=O)(=O)N3CCOCC3)cc2c1=O 3%
COc1cc(-c2nc(Cc3c(F)cccc3Cl)no2)cc(OC)c1OC 7.3%
N=c1c2c3c(sc2ncn1N)CCC3 4.1%
CC(=O)c1sc2nc(-c3cccs3)cc(C(F)(F)F)c2c1N 19.7%
Cc1ccc(S(=O)(=O)N[C@@H](Cc2ccccc2)C(=O)N2CCC(C(=O)N[C@@H](CC(C)C)C(=O)O)CC2)cc1 1%
CCCCOC(=O)c1ccc(NC(=O)c2ccccc2OC)cc1 12.9%
CCOC(=O)c1c(-c2ccc(C)cc2)csc1NC(=O)/C(C#N)=C/c1ccc(O)c(OC)c1 2.7%
CC1CN(CCC(=O)Nc2ccc3c(c2)OCO3)CC(C)O1 (stereo not drawn) -12%
Cc1ccc(Cn2ncc3c(N4CCN(C)CC4)ncnc32)cc1 -0.4%
O=C(CCCN1C(=O)S/C(=C\C=C\c2ccccc2)C1=O)Nc1ccc(O)cc1 18.5%
CNC(=O)/C=C1\NC(C)(C)Cc2c1ccc1ccccc21 7.2%
COc1cc(/C=N/O)ccc1OCc1ccccc1Cl -5.4%
C=CCN1C(=O)/C(=C/C=C2/N(CC)c3ccc(S(=O)(=O)N(C)C)cc3N2CC)SC1=S 9.4%
CCc1ccc2[nH]c(=O)c(CN(CCN3CCOCC3)C(=O)Nc3ccccc3F)cc2c1 8.5%
N#Cc1c(Cl)nc(SCc2ccccc2)nc1-c1ccccc1 10.7%
O=C(CSc1nc(O)c(C2CCCCC2)c(=O)[nH]1)Nc1ccccc1Cl -1.9%
CCOc1ccc(CNc2ccc3c(c2)nc(C)n3C)cc1 4.9%
O=C(CCN1C(=O)/C(=C/c2ccc(Cl)cc2)SC1=S)Nc1ccc(C(=O)O)cc1 6.4%
COc1ccc(OC)c(NC(=O)C2CCN(S(=O)(=O)c3cccs3)CC2)c1 4.3%
COc1cc(/C=C2/SC(=S)N(Cc3ccccc3)C2=O)ccc1O -5.7%
COc1ccc(C)cc1Nc1n[n+](-c2ccccc2)c(-c2ccc(C(=O)O)cc2)s1 7.9%
O=C1CN(C(=O)N[C@@H](Cc2ccccc2)C(=O)N[C@@H](Cc2ccccc2)C(=O)O)c2ccccc2N1 6.4%
CC1(C)Cc2ccccc2/C(=C/C(=O)N2CCCCCC2)N1 7.4%
Cc1ccc2nc(/C(C#N)=C/c3ccccc3C(=O)O)[nH]c2c1 -7.1%
O=C(Nc1nc2ccc(Cl)cc2s1)c1ccc(N2CCCCC2)c([N+](=O)[O-])c1 4.2%
Cc1nc2c(C(=O)NCc3ccc4c(c3)OCO4)cnn2c(C)c1Cc1ccc(F)cc1Cl -16.4%
CCN(CC(=O)NC1CCS(=O)(=O)C1)c1nc(-c2ccccc2)nc2ccccc12 (stereo not drawn) 1.8%
COc1ccccc1N1CCN(S(=O)(=O)c2ccc(Cl)s2)CC1 -2.5%
CC[n+]1c(/C=C/c2ccc(N(C)C)cc2)ccc2ccccc21 6.3%
CN1C(=S)N(c2cccnc2)C(=O)/C1=C\c1ccc(N(C)C)cc1 15.6%
Cc1ccc(C2(COC(=O)C(C)C)CO2)c(OC(=O)C(C)C)c1 (stereo not drawn) 10.9%
